In PubChem BioAssay (NCI) one finds growth data, which are given here for 34 molecules.

The structures appear in SMILES notation. Values joined by “and” are separate entries in the source; they are usually repeats but may differ in a detail not shown here. Equal values may be shown once. Compounds without any hit were thinned out: in the full panel of roughly 83,000, 20% have a hit.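 Cell lines were cultured in 96-well plates, exposed to a single compound concentration, and assessed for percent growth 48 hours later.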 Active and inactive are the calls of the source. How the source made its calls: active means growth percent below 10; inactive means the rest.

For the assay, the system named is HL-60(TB) leukemia. Nature of the assay: NCI-60 one-dose screen, 48 h (100 = growth as untreated, 0 = no growth, -100 = all killed). Particulars: 10 µM unless noted.
For `COc1c(F)ccc(C(=O)Nc2ccc3nc(NC(=O)C4CCCN(S(=O)(=O)c5ccc(Cl)cc5)C4)sc3c2)c1F` (centres undefined), the growth is 83.4% (inactive).

In the case of `O=C(NN1C(=O)/C(=C/C=C/c2ccc([N+](=O)[O-])o2)SC1=S)c1cccc(O)c1`, the growth was -2.32% (active).

With `Cc1c(C(=O)NNC(=O)Nc2ccc(Cl)cc2)nnn1-c1ccc(Br)cc1`, the growth was 103% (inactive).

Regarding `O=C(c1ccc(Cl)cc1)c1ccc(OCCCN2CCN(c3ccncc3)CC2)cc1`, the growth is -3.36% (active).

Regarding `COc1cc(C=O)ccc1Oc1nc(Nc2ccc(F)cc2)nc(N(C)C)n1`, the growth is 65.2% (inactive) and 70.8% (inactive).

On to `COc1cc(-c2cc(-c3cccc(OCC(=O)O)c3)[nH]c(=O)c2C#N)cc(OC)c1OC`, for which the growth is 80.6% (inactive).

With `CN1C(=O)C2(C(C#N)=C(c3ccc(Cl)cc3)Nc3c2c(-c2ccccc2)nn3-c2ccccc2)c2ccccc21` (centres undefined), the growth was 50.3% (inactive).

Turning to `C#CCOc1cc(N(CC)CC)ccc1C(C(=O)NC(C)(C)C)N(C(=O)C1CCc2cc(F)ccc2O1)c1ccc(F)cc1` (centres undefined), the growth was 3.9% (active).

Take `Cc1ccc2c(c1)nc(-c1ccccc1)n2CC(=O)N=Nc1c(O)[nH]c2ccc(Br)cc12`: the growth is 7.86% (active).

On to `COc1cc(/C=C/C(=O)c2ccc(S(=O)(=O)NCCNc3nc(N(C)C)nc(N4CCOCC4)n3)cc2)cc(OC)c1OC`, for which the growth was -64.8% (active).

`O=C(CSc1nc2sc3c(c2c(=O)n1-c1ccc(Cl)cc1)CCCC3)N/N=C/C=C/c1ccccc1`: the growth was 64.5% (inactive).

Consider `C#CCCCNCCNc1ccnc2cc(Cl)ccc12`, for which the growth was 46.8% (inactive).

For the molecule `COc1ccc(N=Nc2c(N)nn3c(-c4ccc5c(c4)C=S=C5)ccnc23)cc1`, the growth was 37.7% (inactive).

For the molecule `CCOC(=O)C1=C(N)N(c2ccccc2)C2=C(C(=O)CC(C)(C)C2)C1c1ccc([N+](=O)[O-])cc1` (centres undefined), the growth is 92.9% (inactive).

Turning to `Nc1nc2c(F)c(F)c(F)c(F)c2s1`, the growth was 110% (inactive).

As to `COc1cc2c(c(OC)c1OC)C(=O)CC(c1cccc(NC(=O)c3cccc(N)c3)c1)O2` (centres undefined), the growth is 86.4% (inactive).

For the molecule `S=c1c2ccccc2nc2n1CCc1c-2[nH]c2ccccc12`, the growth is 98% (inactive).

For `O=C(COc1ccc(/C=C2/C(=O)Nc3ccc(Cl)cc32)cc1)Nc1ccc(Br)cc1`, the growth is 10.3% (inactive).

As to `O=C(Nc1nc2ccc([N+](=O)[O-])cc2s1)Nc1ccc(Cl)cc1Cl`, the growth is 50.1% (inactive).

For `CCOc1ccc2[nH]c(=O)c(C(c3nnnn3CC3CCCO3)N3CCN(Cc4ccccc4)CC3)cc2c1` (centres undefined), the growth was 149% (inactive).

For `COc1ccc2c(c1)N=c1c-2cc2c(O)[nH]c(=S)n2c1=O`, the growth was -13.3% (active).

As for `COc1cc(Nc2nc(O)c(/C=C3\C=Nc4ccccc43)s2)cc(OC)c1OC`, the growth is -16% (active).

In the case of `CN1CCN(Cc2ccc(C(=O)Nc3cccc(Nc4ccc5c(O)cccc5n4)c3)cc2C(F)(F)F)CC1`, the growth is -34.1% (active).

As to `COc1cc2c(c(OC)c1OC)C(=O)CC(c1cccc(NC(=O)c3cccc([N+](=O)[O-])c3)c1)O2` (centres undefined), the growth was 26.1% (inactive).

As for `O=C(/C=C/Nc1ccccc1)c1ccc2c(c1)Nc1ccccc1S2`, the growth is 90.9% (inactive).

For `CC1(C)CC[C@]2(C(=O)O)CC[C@]3(C)C(=CCC4[C@@]5(C)C[C@@H](O)[C@@H]6OC(c7ccc(F)cc7)OC[C@@]6(C)C5CC[C@]43C)C2C1` (some centres undefined), the growth was 3.11% (active).

On to `N/C(=N\c1nc2ccccc2s1)NC(=O)Nc1ccccc1F`, for which the growth was -5.29% (active).

Take `Fc1ccc(/C=C/c2nc3ccccc3n3c(-c4ccc(Cl)cc4)nnc23)cc1`: the growth was 3.61% (active).

On to `O=C1Nc2ccc(Cl)cc2/C1=C/c1cccc(OCc2ccccn2)c1`, for which the growth was -25% (active).

In the case of `Cc1ccc([C@H]2C(C(=O)c3ccc(Cl)cc3)C3(N[C@@H]2c2ccccc2)C(=O)Nc2ccccc23)cc1` (some centres undefined), the growth is -22.2% (active).

`O=C(NN1C(=O)/C(=C/C=C/c2ccc([N+](=O)[O-])o2)SC1=S)c1ccc(O)cc1`: the growth was -41.8% (active).

As to `COc1ccc(-c2nc3ccccc3n2CC(=O)N=Nc2c(O)[nH]c3ccc(Br)cc23)cc1`, the growth is 45.2% (inactive).

Consider `Cn1cc(NC(=O)c2cc(NC(=O)c3ccc(/C=C/c4ccccc4)cc3)cn2C)cc1C(=O)NCCCN1CCOCC1`, for which the growth was -37.6% (active).

In the case of `Cc1cc(C2(c3cc(C)c(OCC(O)CNc4c(C)n(C)n(-c5ccccc5)c4=O)cc3C(C)C)OC(=O)c3ccccc32)c(C(C)C)cc1OCC(O)CNc1c(C)n(C)n(-c2ccccc2)c1=O` (centres undefined), the growth was 0.434% (active).
